# IDE exosite inh – exo-site inhibitors of human IDE, primary screen, biochemical, fluorescence anisotropy, probe displacement | AID 1259349, 2017 | Insulin-degrading enzyme (Homo sapiens), P14735 | z-score at 20 µM | 17,000 compounds, 6.3% hits | purified IDE, FL-6b probe fluorescence polarization; stronger effect = lower value;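 active = z-score of -3 or lower, meaning strong loss of probe binding signal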;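 note: His-tagged human IDE residues 42-1019 made in E. coli with 30 nM FL-6b probe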
# Active calls of the source: *; ! = not active in a repeat. Only a selection was taken, and hits are over-represented in it overall.
SMILES,IDE exosite inh
CCC(=O)N1CC(=O)N2[C@H](CO)[C@H](c3ccc(C#Cc4cccnc4)cc3)[C@H]2C1,2.1
COc1ccc2c3c(n(C)c2c1)[C@H](CO)N(C)CC31CN(C(=O)Nc2c(C)noc2C)C1,0.53
COc1cccc(C#Cc2ccc([C@@H]3[C@H](C#N)N(C(=O)C4CCC4)[C@H]3CO)cc2)c1,4.2
CN(C)CC#Cc1ccc([C@H]2[C@H](CO)N3CCCCN(C(=O)Nc4ccccc4F)C[C@@H]23)cc1,3.9
Cc1cccc(-c2ccc([C@H]3[C@H](CO)N4C(=O)CN(C(=O)c5cnccn5)C[C@@H]34)cc2)c1,-14*
Cc1ccccc1-c1ccc([C@H]2[C@@H](CO)N3CCCCN(C(=O)Nc4ccc(F)cc4)C[C@H]23)cc1,-7.1*
CN(C)CC(=O)N1CCCCN2[C@H](CO)[C@@H](c3ccc(-c4cccnc4)cc3)[C@@H]2C1,1.9
COc1ccccc1-c1ccc([C@H]2[C@@H](CO)N(C(=O)C3CCC3)[C@H]2C#N)cc1,-2.3
COc1ccc2c3c([nH]c2c1)[C@@H](CO)N(C(=O)NC(C)C)CC31CCN(C(=O)C2CCCCC2)CC1,1.3
COCC(=O)N1CCCCN2[C@H](C1)[C@@H](c1ccc(C#Cc3cccnc3)cc1)[C@@H]2CO,-0.14
C[C@H]1CC=CC[C@H](c2ccc3c(c2)OCO3)NC(=O)[C@H](C)N(C)C(=O)c2ccccc2O1 (mixture of isomers),-1.8
C[C@@H]1CCCCO[C@H](CN(C)C(=O)CCC(F)(F)F)[C@H](C)CN([C@H](C)CO)C(=O)c2cc(NC(=O)C3CCCCC3)ccc2O1,-1.1
O=C(Cc1ccccn1)N1CC(=O)N2[C@@H](CO)[C@H](c3ccc(C#CC4CC4)cc3)[C@@H]2C1,3.3
Cc1ccccc1-c1ccc(C2[C@@H]3CN(Cc4cocn4)C[C@H]2N3)cc1 (stereo partly specified),-3*!
COc1cccc(C#Cc2ccc([C@@H]3[C@@H](C#N)N(C(=O)c4ccccn4)[C@@H]3CO)cc2)c1,-1.3
CNC[C@@H]1OCCCC[C@H](C)Oc2ccc(NC(=O)Nc3ccc(OC)cc3)cc2C(=O)N([C@H](C)CO)C[C@H]1C,0.95
CCC(=O)N1[C@H](CO)[C@H](c2ccc(-c3ccccc3OC)cc2)[C@H]1CNC(C)=O,-8.2*
N#Cc1cccc(-c2ccc([C@H]3[C@@H](CO)N4CCCCN(C(=O)Nc5ccccc5)C[C@@H]34)cc2)c1,3.6
Cc1ccc(-c2ccc([C@H]3[C@H](CO)N4C(=O)CN(C(=O)Cc5ccccn5)C[C@@H]34)cc2)cc1,0.21
COc1ccccc1-c1ccccc1[C@@H]1[C@H](C#N)N(C(=O)C2CCC2)[C@H]1CO,3.3
C[C@@H]1CN([C@@H](C)CO)C(=O)c2cc(N(C)C)ccc2O[C@H]1CN(C)Cc1ccc(Oc2ccccc2)cc1,-0.56
CCCNC(=O)N1CC2(C1)CN(C(=O)c1ccccc1)[C@@H](CO)c1[nH]c3cc(OC)ccc3c12,-0.84
CN(C)C(=O)c1cccc(-c2ccc([C@@H]3[C@H](C#N)N(C(=O)C4CC4)[C@H]3CO)cc2)c1,3.5
CC(=O)NC[C@H]1[C@H](c2ccc(-c3ccccc3)cc2)[C@H](CO)N1C(=O)C1CC1,1.8
O=S(=O)(c1cccs1)N1CCCCN2[C@H](CO)[C@H](c3ccc(-c4ccccc4)cc3)[C@@H]2C1,3.1
SMILES,IDE exosite inh
COCC#Cc1ccc([C@@H]2[C@@H](CO)N3CCCCN(Cc4ccncc4)C[C@H]23)cc1,2.6
CS(=O)(=O)N1[C@H](C#N)[C@H](c2ccc(-c3ccccc3F)cc2)[C@H]1CO,-1.7
COc1cccc(CN2C[C@@H]3N[C@H](C2)C3c2ccc(-c3ccccc3C)cc2)c1 (stereo partly specified),-4*!
CN1C(=O)c2cc(NC(=O)Cc3cccs3)ccc2OC[C@@H]2O[C@H](CC(=O)NCCCN3CCOCC3)CC[C@H]21,0.06
COc1ccccc1NC(=O)N1CCCCN2[C@H](C1)[C@H](c1ccc(C#Cc3ccccc3)cc1)[C@@H]2CO,1.2
COc1cccc(C#Cc2ccc([C@@H]3[C@H]4CN(C(C)=O)CC(=O)N4[C@H]3CO)cc2)c1,-3.9*
Cc1ccccc1S(=O)(=O)N1CCCCN2[C@H](CO)[C@H](c3ccc(-c4cncnc4)cc3)[C@H]2C1,5.4
C[C@@H]1CC(=O)NCC/C=C\C[C@H](c2cccc(Cl)c2)NC1=O,-0.051
COc1ccccc1C(=O)N1C[C@@H]2[C@H](c3ccccc31)[C@H](CO)N2CC1CCCC1,-0.63
COCC#Cc1ccc([C@H]2[C@@H](CO)N3CCCCN(C(=O)NC4CCCC4)C[C@@H]23)cc1,-1.2
O=C(C[C@H]1CC[C@H]2NC[C@H](O)COC[C@@H]2O1)Nc1ccc(-c2ccccc2)cc1,-2
COc1cccc(NC(=O)N2CC(=O)N3[C@H](C2)[C@H](c2ccc(C4=CCCCC4)cc2)[C@@H]3CO)c1,-0.86
O=C(NCC[C@@H]1CC[C@@H](NC(=O)c2ccccc2F)[C@@H](CO)O1)c1cnccn1,1.2
CO[C@@H](CN(C)S(=O)(=O)c1ccc(C)cc1)[C@@H](C)CN([C@H](C)CO)S(=O)(=O)c1cccc(Cl)c1,1.9
COCCNC(=O)c1cc2c(c(-c3cccc(C4=CCCCC4)c3)n1)[C@H](CCO)N([S@@](=O)C(C)(C)C)C2,2.2
COc1cccc(C(=O)Nc2ccc3c(c2)C(=O)N(C)[C@H]2CC[C@H](CC(=O)NCc4ccc(F)cc4)O[C@H]2CO3)c1,-0.35
COc1ccccc1-c1ccc([C@@H]2[C@@H](C#N)N(C(=O)NC(C)C)[C@@H]2CO)cc1,-13*
COc1ccccc1CN1[C@H](CO)[C@@H]2c3ccccc3N(C(=O)C3CCOCC3)C[C@@H]21,1.1
O=C(CC(F)(F)F)N1C[C@@H]2[C@H](c3ccccc31)[C@H](CO)N2CC1CCOCC1,-0.45
C[C@@H]1CN([C@@H](C)CO)C(=O)c2cc(NS(=O)(=O)c3cn(C)cn3)ccc2O[C@H]1CN(C)S(=O)(=O)c1ccc(F)cc1,-0.032
COCC#Cc1ccc([C@H]2[C@@H](CO)N3CCCCN(C(=O)COC)C[C@H]23)cc1,2.6
O=C(Nc1cc(F)ccc1F)N[C@@H]1CC[C@H](CCn2cc(C3CCCCC3)nn2)O[C@@H]1CO,0.51
CCC(=O)N1CC2(C1)CN(C(=O)c1cnccn1)[C@@H](CO)c1c2c2ccc(OC)cc2n1C,1.3
COc1ccc2c3c(n(C)c2c1)[C@H](CO)N(C(=O)NC(C)C)CC31CCN(Cc2nccs2)CC1,-1.6
Cc1ccccc1-c1ccc([C@H]2[C@H]3CN(CC4CCOCC4)CCCCN3[C@H]2CO)cc1,-6.9*
SMILES,IDE exosite inh
CNC(=O)C[C@H]1CC[C@H]2[C@@H](COc3ccc(NC(=O)Nc4ccc(C#N)cc4)cc3C(=O)N2C)O1,-2.1
Cc1ccccc1S(=O)(=O)N1[C@H](C#N)[C@@H](c2ccc(C#CC3CC3)cc2)[C@@H]1CO,0.8
COc1ccc2c3c(n(C)c2c1)[C@@H](CO)N(C(=O)CN(C)C)CC31CN(Cc2nccs2)C1,-1.2
Cc1ccccc1-c1ccc([C@@H]2[C@@H](CO)N3C(=O)CN(C(=O)c4cccnc4)C[C@@H]23)cc1,-13*
Cn1cnc(S(=O)(=O)N2CCCCN3[C@H](CO)[C@H](c4ccc(C#CC5CCCC5)cc4)[C@H]3C2)c1,1.9
O=C(CC1CC1)N1CC(=O)N2[C@@H](CO)[C@@H](c3ccc(C#Cc4ccccc4)cc3)[C@@H]2C1,-11*
N#C[C@H]1[C@@H](c2ccc(C#CCC3CCCC3)cc2)[C@@H](CO)N1C(=O)c1ccccn1,3.7

# Assay outcomes: PubChem BioAssay, Broad Institute
